In PubChem BioAssay AID2283125 (EPA ToxCast):
Records with an inconclusive call do not appear. The source made the active and inactive calls. The calls were made as follows: active = hit-call score of the fitted dose curve at least 0.9, where 1 is the maximum; inconclusive = response in the unintended direction; inactive = score below 0.9.

Target: Tyrosine-protein kinase ABL1 (Homo sapiens) (UniProt P00519)
Experiment: NVS_ENZ_hAbl: NovaScreen (NVS) Enzymatic Assay for human ABL proto-oncogene 1, non-receptor tyrosine kinase
Protocol: NVS_ENZ_hAbl is a biochemical, single-readout assay that uses extracted gene-proteins in a cell-free assay. Measurements were taken 1 hour after chemical dosing in a 96-well plate.NVS_ENZ_hAbl is one of one assay component(s) measured or calculated from the NVS_ENZ_hAbl assay. It is designed to make measurements of enzyme activity, a form of enzyme reporter, as detected with fluorescence intensity signals by Fluorescence and electrophoretic mobility shift technology.Data from the assay component NVS_ENZ_hAbl was analyzed into 1 assay endpoint. This assay endpoint, NVS_ENZ_hAbl, was analyzed in the positive analysis fitting direction relative to DMSO as the negative control and baseline of activity. Using a type of enzyme reporter, loss-of-signal activity can be used to understand changes in the enzymatic activity as they relate to the gene ABL1. Furthermore, this assay endpoint can be referred to as a primary readout, because this assay has produced multiple assay endpoints where this one serves a enzymatic activity function. To generalize the intended target to other relatable targets, this assay endpoint is annotated to the kinase intended target family, where the subfamily is non-receptor tyrosine kinase. […]

Chain of Tyrosine-protein kinase ABL1 (Homo sapiens) (P00519 whole entry, looked up): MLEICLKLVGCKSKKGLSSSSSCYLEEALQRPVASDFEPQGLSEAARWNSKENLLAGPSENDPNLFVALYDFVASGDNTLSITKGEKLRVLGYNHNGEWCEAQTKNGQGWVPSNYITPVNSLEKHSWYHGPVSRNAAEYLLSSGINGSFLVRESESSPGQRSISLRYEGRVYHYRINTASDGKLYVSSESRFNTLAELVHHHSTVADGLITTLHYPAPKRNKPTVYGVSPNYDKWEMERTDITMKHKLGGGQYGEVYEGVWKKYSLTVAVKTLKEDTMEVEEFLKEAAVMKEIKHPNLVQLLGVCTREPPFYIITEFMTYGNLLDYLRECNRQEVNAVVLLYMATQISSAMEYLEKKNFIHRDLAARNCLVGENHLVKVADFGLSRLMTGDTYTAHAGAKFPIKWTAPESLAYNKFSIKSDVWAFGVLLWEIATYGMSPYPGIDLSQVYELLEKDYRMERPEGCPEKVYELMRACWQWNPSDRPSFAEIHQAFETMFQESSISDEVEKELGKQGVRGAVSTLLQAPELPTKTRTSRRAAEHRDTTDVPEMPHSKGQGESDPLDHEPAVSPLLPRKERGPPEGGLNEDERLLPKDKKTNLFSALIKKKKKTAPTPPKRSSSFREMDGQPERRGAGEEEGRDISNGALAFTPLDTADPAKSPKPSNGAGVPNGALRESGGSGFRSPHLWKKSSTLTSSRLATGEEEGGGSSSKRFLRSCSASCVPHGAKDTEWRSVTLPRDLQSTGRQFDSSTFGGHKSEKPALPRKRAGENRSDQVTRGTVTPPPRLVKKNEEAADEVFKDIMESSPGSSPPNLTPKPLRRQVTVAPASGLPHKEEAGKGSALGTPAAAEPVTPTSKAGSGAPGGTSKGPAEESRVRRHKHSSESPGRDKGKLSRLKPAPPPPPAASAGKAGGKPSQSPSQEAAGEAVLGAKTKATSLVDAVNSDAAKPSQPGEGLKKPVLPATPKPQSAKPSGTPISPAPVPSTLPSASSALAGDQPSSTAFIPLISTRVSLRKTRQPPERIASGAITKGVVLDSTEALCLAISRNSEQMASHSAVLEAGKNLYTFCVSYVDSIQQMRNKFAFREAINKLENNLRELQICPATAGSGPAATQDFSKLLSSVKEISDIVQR

Compound | outcome
O=C(Nc1ccc([N+](=O)[O-])cc1Cl)c1cc(Cl)ccc1O | inactive
c1ccc2[nH]c(-c3cscn3)nc2c1 | inactive
